PubChem BioAssay (EPA / NIEHS)
Several values for one entry are separate records, joined by “and”; a condition that tells them apart may be missing. Equal values may be shown once. Some structures have more than one record in an assay (separate samples or runs), and their calls can disagree. Activity calls are given as the source filed them. Rule for the calls: active = hit-call score of the fitted dose curve at least 0.9, where 1 is the maximum; inactive = score below 0.9.

Experiments:
[1] = read-out: Vascular cell adhesion molecule 1 (VCAM1), VCAM1 (gene 7412); test: BSK_BF4T_VCAM1: BioMAP Diversity Plus: BF4T Assay for Vascular cell adhesion molecule 1 (VCAM1) Biomarker Activity (AID 2284249); conditions: primary human bronchial epithelial cells with fibroblasts
Experimental: (§1) BSK_BF4T is a cell-based, multiplexed-readout assay that uses bronchial epithelial cells and dermal fibroblasts, a human vascular primary cell, with measurements taken at 24 hours after chemical dosing in a microplate: 96-well plate.BSK_BF4T_VCAM1 is an assay component measured in the BSK_BF4T assay. It measures VCAM-1 antibody related to regulation of gene expression using ELISA technology.Data from the assay component BSK_BF4T_VCAM1 was analyzed at the endpoint, BSK_BF4T_VCAM1, in the positive analysis fitting direction relative to DMSO as the negative control and baseline of activity. Using a type of binding reporter, gain or loss-of-signal activity can be used to understand protein changes. […]
(§2) The levels of cell surface (or secreted, indicated by the prefix "s") biomarker endpoints were measured by ELISA. Overt cytotoxicity to cells in confluent adherent cultures (all systems other than the BT system) was assessed by measuring total protein levels using sulforhodamine B (SRB) staining in parallel cultures at the time of biomarker measurements, indicated as SRB endpoints. For proliferation assays for adherent cell types, individual cell types are cultured at sub-confluence and relative cell numbers quantified by SRB staining at time points optimized for each system (48 h: 3C and CASM3C systems; 72 h: BT and HDF3CGF systems; 96 h: SAg system). […] Plates were read after 6 h.

[2] = read-out: Collagen I, COL1A1 (gene 1277); test: BSK_hDFCGF_CollagenI: BioMAP Diversity Plus: hDFCGF Assay for Collagen I Biomarker Activity (AID 2284250); conditions: primary human foreskin fibroblasts
How it was run: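 Primary human foreskin fibroblasts (hDFCGF system) exposed to chemical for 24 h; Collagen I measured by ELISA. Activity fitted in the positive direction relative to DMSO baseline, with SRB total-protein staining in parallel cultures for overt cytotoxicity.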

[3] = read-out: Interferon-inducible T-cell alpha chemoattractant (ITAC), CXCL11 (gene 6373); test: BSK_hDFCGF_ITAC: BioMAP Diversity Plus: hDFCGF Assay for Interferon-inducible T-cell alpha chemoattractant (ITAC) Biomarker Activity (AID 2284251); conditions: primary human foreskin fibroblasts
How it was run: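 Primary human foreskin fibroblasts (hDFCGF system) treated for 24 h; I-TAC quantified by ELISA. Gain-direction fitting versus DMSO; parallel SRB staining of total protein flagged overt cytotoxicity.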

[4] = read-out: Plasminogen activator inhibitor-1 (PAI1), SERPINE1 (gene 5054); test: BSK_KF3CT_PAI1: BioMAP Diversity Plus: KF3CT Assay for Plasminogen activator inhibitor-1 (PAI1) Biomarker Activity (AID 2284252); conditions: primary human keratinocytes with fibroblasts
How it was run: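 Human primary keratinocyte/foreskin fibroblast co-culture was dosed with compound and sampled at 24 h. PAI-1 was quantified by ELISA, with activity fitted in the positive direction relative to DMSO vehicle as baseline.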

[5] = read-out: Monocyte Chemoattractant Protein-1 (MCP1), CCL2 (gene 6347); test: BSK_IMphg_MCP1: BioMAP Diversity Plus: IMphg Assay for Monocyte Chemoattractant Protein-1 (MCP1) Biomarker Activity (AID 2284253); conditions: primary human endothelial cells with macrophages
How it was run: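 Human venular endothelial cells co-cultured with macrophages; MCP-1 measured by ELISA 24 hours post-dose and fitted against DMSO. Cytotoxicity monitored by SRB total-protein staining in parallel cultures.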

[6] = read-out: Interleukin-8 (IL8), CXCL8 (gene 3576); test: BSK_KF3CT_IL8: BioMAP Diversity Plus: KF3CT Assay for Interleukin-8 (IL8) Biomarker Activity (AID 2284254); conditions: primary human keratinocytes with fibroblasts
How it was run: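 IL-8 read-out: ELISA, 24 h post-dose, human skin primary co-culture (keratinocytes + foreskin fibroblasts). DMSO = baseline; positive-direction fit.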

[7] = read-out: Macrophage Inflammatory Protein-1 Alpha (MIP1a), CCL3 (gene 6348); test: BSK_IMphg_MIP1a: BioMAP Diversity Plus: IMphg Assay for Macrophage Inflammatory Protein-1 Alpha (MIP1a) Biomarker Activity (AID 2284255); conditions: primary human endothelial cells with macrophages
Experimental: BSK_IMphg is a cell-based, multiplexed-readout assay that uses venular endothelial cells and macrophages, a human vascular primary cell, with measurements taken at 24 hours after chemical dosing in a microplate: 96-well plate.BSK_IMphg_MIP1a is an assay component measured in the BSK_IMphg assay. It measures MIP-1a antibody related to regulation of gene expression using ELISA technology.Data from the assay component BSK_IMphg_MIP1a was analyzed at the endpoint, BSK_IMphg_MIP1a, in the positive analysis fitting direction relative to DMSO as the negative control and baseline of activity. Using a type of binding reporter, gain or loss-of-signal activity can be used to understand protein changes. […]
as §2

[8] = read-out: Plasminogen activator inhibitor-1 (PAI1), SERPINE1 (gene 5054); test: BSK_MyoF_PAI1: BioMAP Diversity Plus: MyoF Assay for Plasminogen activator inhibitor-1 (PAI1) Biomarker Activity (AID 2284256); conditions: primary human lung fibroblasts
Experimental: as §1, with “BSK_MyoF” for “BSK_BF4T”, “lung” for “bronchial epithelial cells and dermal”, “plate.BSK_MyoF_PAI1” for “plate.BSK_BF4T_VCAM1”, “PAI-1” for “VCAM-1”, “BSK_MyoF_PAI1” for “BSK_BF4T_VCAM1”, “BSK_MyoF_PAI1,” for “BSK_BF4T_VCAM1,”
as §2

CD69, CD69 (gene 969) = test: BSK_IMphg_CD69: BioMAP Diversity Plus: IMphg Assay for CD69 Biomarker Activity (AID 2284257); conditions: primary human endothelial cells with macrophages
How it was run: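 Human venular endothelial cells co-cultured with macrophages; CD69 quantified by ELISA 24 h after compound addition. Activity fitted in the positive direction relative to DMSO baseline; cytotoxicity tracked in parallel cultures via SRB total-protein staining.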

[9] = read-out: Eotaxin 3, CCL26 (gene 10344); test: BSK_BF4T_Eotaxin3: BioMAP Diversity Plus: BF4T Assay for Eotaxin 3 Biomarker Activity (AID 2284258); conditions: primary human bronchial epithelial cells with fibroblasts
How it was run: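 Co-culture of human bronchial epithelial cells and dermal fibroblasts, exposed to chemicals for 24 h versus DMSO. Eotaxin-3 quantified by ELISA; cytotoxicity checked in parallel cultures by sulforhodamine B total-protein staining.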

Measured: AC50

CCNS(=O)(=O)C(F)(F)C(F)(F)C(F)(F)C(F)(F)C(F)(F)C(F)(F)C(F)(F)C(F)(F)F
active: [1] 15.4 µM and 14.3 µM | [2] 46.9 µM and 38.3 µM | [3] 24.8 µM and 27.5 µM | [4] 39.7 µM and 39.3 µM | [5] 41.4 µM and 36.9 µM | [7] 35 µM | [8] 58.4 µM and 51.1 µM | CD69, CD69 (gene 969) 38.4 µM and 39.2 µM | [9] 7.65 µM and 6.97 µM
inactive: [6] | [7]
